From ChEMBL document CHEMBL3988442, “University of Dundee, Small-Polar-MMV Screening Library” (2021)
For some assays here: Results with a measured potency or affinity are listed apart.

Columns and labels:
Set-up in all cases: scale not given: direction of the effect not stated beside the values
[1] = target: Protein translocase subunit SecA (Escherichia coli (strain K12)) (UniProt P10408); assay: Assay to Identify E. coli SecA ATPase Inhibitors; type: functional; conditions: 30 µM
[2] = target: T1, Ubiquitin-activating enzyme e1, putative (Leishmania donovani (strain BPK282A1)) (UniProt E9BSI1); assay: Leishmania donovani Ubiquitin Activating Enzyme (LdE1); type: functional; conditions: 30 µM
T1 sequence (whole entry): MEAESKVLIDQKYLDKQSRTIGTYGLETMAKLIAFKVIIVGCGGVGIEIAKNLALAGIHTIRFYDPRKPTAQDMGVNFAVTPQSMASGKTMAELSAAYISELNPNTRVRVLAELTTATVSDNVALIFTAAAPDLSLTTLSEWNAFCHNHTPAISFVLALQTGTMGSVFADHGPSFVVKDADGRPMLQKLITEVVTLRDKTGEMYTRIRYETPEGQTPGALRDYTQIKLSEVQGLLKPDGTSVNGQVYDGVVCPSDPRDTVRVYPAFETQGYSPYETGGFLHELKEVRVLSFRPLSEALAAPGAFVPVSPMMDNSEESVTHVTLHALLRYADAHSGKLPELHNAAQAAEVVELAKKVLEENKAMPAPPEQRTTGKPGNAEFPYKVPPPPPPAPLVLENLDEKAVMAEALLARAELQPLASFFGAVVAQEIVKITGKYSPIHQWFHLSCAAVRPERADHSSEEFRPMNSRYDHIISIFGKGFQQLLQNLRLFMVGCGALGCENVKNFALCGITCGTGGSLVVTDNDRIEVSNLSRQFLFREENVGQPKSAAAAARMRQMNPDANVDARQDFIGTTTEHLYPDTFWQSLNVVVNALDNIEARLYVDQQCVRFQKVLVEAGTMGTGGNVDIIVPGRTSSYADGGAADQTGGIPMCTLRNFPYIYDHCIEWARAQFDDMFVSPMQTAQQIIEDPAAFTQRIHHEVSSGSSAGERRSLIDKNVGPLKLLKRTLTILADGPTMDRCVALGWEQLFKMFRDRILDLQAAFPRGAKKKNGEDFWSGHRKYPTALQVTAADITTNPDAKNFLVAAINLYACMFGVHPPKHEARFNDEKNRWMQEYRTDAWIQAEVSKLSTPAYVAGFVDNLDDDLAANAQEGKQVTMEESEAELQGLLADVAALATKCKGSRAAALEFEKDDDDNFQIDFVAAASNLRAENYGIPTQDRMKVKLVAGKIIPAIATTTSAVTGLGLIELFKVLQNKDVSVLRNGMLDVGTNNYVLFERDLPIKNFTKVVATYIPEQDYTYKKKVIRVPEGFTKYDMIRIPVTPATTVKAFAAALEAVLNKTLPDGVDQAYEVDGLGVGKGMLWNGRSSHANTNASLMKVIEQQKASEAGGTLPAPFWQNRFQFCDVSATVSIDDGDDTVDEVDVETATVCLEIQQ

[3] = target: AMP-activated protein kinase, AMPK (Homo sapiens) (UniProt P54646+O43741+P54619+Q9UGJ0+Q9Y478+Q13131+Q9UGI9); assay: AMP-dependent Kinase enzyme assay. An in vitro enzyme assay that detects ADP turnover that is directly proportional to AMPK activity. This uses naive AMPK that is activated during the assay with MK-8722; type: functional; conditions: 30 µM
[4] = target: Sialic acid-binding Ig-like lectin 9 (Homo sapiens) (UniProt Q9Y336); assay: Hs-Siglec9 ALPHAscreen SOP 20170721; conditions: 10 µM
Sialic acid-binding Ig-like lectin 9 (Homo sapiens), sequence (Q9Y336 whole entry): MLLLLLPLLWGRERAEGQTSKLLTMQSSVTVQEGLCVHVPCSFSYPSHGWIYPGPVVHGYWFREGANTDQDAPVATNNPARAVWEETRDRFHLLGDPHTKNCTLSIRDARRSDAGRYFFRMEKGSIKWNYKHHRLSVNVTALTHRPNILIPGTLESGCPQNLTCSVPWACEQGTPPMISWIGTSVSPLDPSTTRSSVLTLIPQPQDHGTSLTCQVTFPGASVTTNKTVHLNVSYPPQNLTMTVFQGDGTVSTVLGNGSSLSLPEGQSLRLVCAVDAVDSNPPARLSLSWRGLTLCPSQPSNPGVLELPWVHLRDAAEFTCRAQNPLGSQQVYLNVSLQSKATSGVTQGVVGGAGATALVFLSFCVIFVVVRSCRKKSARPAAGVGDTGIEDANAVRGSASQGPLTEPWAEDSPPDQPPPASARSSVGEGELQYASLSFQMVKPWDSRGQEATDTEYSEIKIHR

Trypanosoma cruzi = assay: Trypanosoma cruzi phosphomannomutase and mannose-1-phosphate guanylyltransferase assay; type: functional; conditions: 10 µM
[5] = target: T2, Arginase-2, mitochondrial (Homo sapiens) (UniProt P78540); assay: in vitro enzyme assay to detect the production of urea directly proportional to the activity of Arginase II; type: functional; conditions: 33.3 µM; also: in the data most compounds retested in dose-response had high values
T2 sequence (whole entry): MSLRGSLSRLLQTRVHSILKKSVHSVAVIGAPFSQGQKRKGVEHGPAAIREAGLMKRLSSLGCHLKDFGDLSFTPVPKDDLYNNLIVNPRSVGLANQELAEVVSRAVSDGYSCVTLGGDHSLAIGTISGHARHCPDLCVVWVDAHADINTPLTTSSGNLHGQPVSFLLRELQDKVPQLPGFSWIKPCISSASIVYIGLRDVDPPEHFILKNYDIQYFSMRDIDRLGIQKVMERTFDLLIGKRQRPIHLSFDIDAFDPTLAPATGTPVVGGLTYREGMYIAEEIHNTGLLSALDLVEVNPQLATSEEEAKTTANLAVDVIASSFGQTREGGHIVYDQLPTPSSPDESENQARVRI

[6] = target: T3, Proteasome subunit beta (Trypanosoma cruzi) (UniProt O96673); assay: Trypanosoma cruzi proteasome chymotrypsin-like activity (TcProtChymo) assay.; also: in the data most compounds retested in dose-response had high values; type: functional; conditions: 9.37 µM
T3 sequence (whole entry): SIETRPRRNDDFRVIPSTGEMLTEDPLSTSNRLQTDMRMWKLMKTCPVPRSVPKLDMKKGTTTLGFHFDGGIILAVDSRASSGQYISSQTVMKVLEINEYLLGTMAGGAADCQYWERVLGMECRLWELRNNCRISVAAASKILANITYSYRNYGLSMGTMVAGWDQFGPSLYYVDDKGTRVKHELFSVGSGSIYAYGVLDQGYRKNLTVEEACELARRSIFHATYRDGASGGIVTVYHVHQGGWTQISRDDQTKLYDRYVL

Homo sapiens = species on record: Homo sapiens; assay: To identify inhibition of the IFN signalling (Jak-Stat) pathway via expression of an eGFP reporter gene under the control of an IFN-stimulated response element (ISRE) containing MxA promoter.; type: functional; conditions: 30 µM
[7] = target: T4, Tyrosyl-tRNA synthetase, putative (Trypanosoma cruzi (strain CL Brener)) (UniProt Q4DSP6); assay: Trypanosoma cruzi tyrosyl tRNA synthetase (TcYRS) _High Tyrosine SOP; type: functional; conditions: 30 µM; also: in the data most compounds retested in dose-response had high values
T4 sequence (whole entry): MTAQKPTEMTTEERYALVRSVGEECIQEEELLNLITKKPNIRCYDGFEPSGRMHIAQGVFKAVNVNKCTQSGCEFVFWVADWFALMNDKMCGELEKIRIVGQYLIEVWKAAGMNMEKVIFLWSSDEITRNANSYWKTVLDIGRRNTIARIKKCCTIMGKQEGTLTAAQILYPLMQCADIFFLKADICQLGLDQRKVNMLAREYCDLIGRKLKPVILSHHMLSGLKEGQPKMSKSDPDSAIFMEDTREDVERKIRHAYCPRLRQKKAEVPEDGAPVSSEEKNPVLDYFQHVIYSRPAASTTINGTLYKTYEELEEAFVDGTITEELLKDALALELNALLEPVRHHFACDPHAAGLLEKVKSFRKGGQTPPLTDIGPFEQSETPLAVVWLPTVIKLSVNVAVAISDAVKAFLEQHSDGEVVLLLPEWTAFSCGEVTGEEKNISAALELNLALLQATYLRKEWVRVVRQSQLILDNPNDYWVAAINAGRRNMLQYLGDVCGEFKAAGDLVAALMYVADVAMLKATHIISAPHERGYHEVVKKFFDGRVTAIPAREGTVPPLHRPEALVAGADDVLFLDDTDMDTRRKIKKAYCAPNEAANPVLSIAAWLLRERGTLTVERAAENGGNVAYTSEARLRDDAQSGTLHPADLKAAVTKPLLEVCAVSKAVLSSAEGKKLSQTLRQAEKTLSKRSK

[8] = target: T4, Tyrosyl-tRNA synthetase, putative (Trypanosoma cruzi (strain CL Brener)); assay: Trypanosoma cruzi tyrosyl tRNA synthetase (TcYRS) SOP; type: functional; conditions: 30 µM
[9] = target: Chromo domain-containing protein 1 (Saccharomyces cerevisiae (strain ATCC 204508 / S288c) (Baker's yeast)) (UniProt P32657); assay: ScCHD-1 Enzyme Inhibition Assay; type: functional; conditions: 30 µM; also: in the data most compounds retested in dose-response had high values
Chromo domain-containing protein 1 (Saccharomyces cerevisiae (strain ATCC 204508 / S288c) (Baker's yeast)), sequence (P32657 whole entry, the tested form may be a part): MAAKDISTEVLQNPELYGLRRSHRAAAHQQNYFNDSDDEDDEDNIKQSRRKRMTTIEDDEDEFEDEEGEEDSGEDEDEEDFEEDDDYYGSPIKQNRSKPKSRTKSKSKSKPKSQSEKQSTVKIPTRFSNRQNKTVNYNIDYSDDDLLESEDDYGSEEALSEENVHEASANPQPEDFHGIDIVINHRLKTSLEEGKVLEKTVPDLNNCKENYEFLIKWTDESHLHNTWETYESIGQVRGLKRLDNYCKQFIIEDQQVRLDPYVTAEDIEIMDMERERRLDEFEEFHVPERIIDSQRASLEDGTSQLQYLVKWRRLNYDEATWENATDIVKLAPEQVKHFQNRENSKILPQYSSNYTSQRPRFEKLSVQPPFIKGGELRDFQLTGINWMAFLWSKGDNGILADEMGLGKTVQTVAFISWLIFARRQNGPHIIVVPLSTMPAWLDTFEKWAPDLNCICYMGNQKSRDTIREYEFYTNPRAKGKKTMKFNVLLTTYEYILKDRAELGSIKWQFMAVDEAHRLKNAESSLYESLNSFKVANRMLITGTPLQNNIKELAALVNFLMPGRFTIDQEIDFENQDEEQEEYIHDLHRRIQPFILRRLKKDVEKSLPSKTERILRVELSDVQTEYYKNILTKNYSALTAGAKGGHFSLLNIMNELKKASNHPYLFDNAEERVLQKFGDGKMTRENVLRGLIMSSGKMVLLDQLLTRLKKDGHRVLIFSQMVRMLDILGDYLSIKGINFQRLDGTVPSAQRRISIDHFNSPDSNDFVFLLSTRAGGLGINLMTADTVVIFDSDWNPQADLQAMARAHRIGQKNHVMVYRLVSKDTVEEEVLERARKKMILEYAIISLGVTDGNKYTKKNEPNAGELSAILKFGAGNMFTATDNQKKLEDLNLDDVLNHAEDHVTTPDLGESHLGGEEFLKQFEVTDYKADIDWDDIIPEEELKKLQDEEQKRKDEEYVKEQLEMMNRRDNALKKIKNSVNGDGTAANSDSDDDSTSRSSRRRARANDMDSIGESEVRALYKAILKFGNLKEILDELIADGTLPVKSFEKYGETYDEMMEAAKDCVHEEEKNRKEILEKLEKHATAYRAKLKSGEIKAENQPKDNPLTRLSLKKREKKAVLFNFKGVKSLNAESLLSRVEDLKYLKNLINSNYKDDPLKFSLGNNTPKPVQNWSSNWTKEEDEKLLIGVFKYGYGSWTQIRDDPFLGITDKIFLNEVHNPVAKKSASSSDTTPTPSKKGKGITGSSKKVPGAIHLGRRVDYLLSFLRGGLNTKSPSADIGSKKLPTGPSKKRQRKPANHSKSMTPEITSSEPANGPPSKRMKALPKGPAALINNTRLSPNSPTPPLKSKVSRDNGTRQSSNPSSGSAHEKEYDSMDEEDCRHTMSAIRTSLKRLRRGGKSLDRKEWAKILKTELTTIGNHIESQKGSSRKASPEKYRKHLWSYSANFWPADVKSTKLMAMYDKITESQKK

Protein translocase subunit SecA (Escherichia coli (strain K12)), sequence (P10408 whole entry): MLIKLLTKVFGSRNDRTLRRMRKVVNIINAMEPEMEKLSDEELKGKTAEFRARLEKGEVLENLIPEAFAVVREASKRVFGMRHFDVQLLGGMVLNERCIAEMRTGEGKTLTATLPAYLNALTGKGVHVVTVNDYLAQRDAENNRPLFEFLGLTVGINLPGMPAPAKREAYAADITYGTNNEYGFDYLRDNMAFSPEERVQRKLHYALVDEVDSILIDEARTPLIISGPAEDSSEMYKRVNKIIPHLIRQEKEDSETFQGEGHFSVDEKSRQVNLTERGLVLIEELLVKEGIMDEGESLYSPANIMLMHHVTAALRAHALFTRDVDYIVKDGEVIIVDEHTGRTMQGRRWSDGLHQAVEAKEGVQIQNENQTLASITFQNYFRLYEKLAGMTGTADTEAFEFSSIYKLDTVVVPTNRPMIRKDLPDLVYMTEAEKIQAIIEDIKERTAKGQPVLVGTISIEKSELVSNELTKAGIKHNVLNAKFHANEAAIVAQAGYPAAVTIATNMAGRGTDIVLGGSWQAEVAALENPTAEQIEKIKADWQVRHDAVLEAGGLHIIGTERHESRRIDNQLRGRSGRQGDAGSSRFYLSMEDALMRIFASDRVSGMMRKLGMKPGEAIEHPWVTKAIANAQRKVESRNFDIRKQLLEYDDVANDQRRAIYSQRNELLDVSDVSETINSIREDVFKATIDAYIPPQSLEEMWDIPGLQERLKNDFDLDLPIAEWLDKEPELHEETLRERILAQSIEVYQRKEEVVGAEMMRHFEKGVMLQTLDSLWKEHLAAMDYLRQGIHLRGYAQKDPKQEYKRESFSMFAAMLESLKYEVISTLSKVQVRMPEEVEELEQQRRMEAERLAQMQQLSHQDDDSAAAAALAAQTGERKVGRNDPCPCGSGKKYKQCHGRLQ

Row | SMILES | Percent Effect [1] | Percent Effect [2] | Percent Effect [3] | Percent Effect [4] | Percent Effect (Trypanosoma cruzi) | Percent Effect [5] | Percent Effect [6] | Percent Effect (Homo sapiens) | Percent Effect [7] | Percent Effect [8] | Percent Effect [9]
1 | Clc1snnc1CN1CCCC(Cn2cncn2)C1 (stereo not given) | -1.77% | 17.7% | -3.42% | -8.68% | 1.98% | -1.52% | 18.6% | 6.4% | 10.3% | 29.1% | -10.8%
2 | CC(C)Oc1cccc(CNC(=O)NC(C)(C(=O)O)c2ccco2)c1 (stereo not given) | -2.82% | 13.2% | -1.29% | 13.7% | 3.08% | -1.08% | -2.79% | -7.9% | 9.36% | 18.5% | -0.593%
3 | CN(C)CC1CN(c2cnc3ccccc3n2)CCO1 (stereo not given) | -0.138% | 22.8% | -4.08% | -7.06% | 3.49% | 6.84% | 12.7% | 19.6% | 7.39% | 26.6% | -5.98%
4 | Cc1ccc(CNC(=O)CN2C=Nc3ccccc3S2(=O)=O)s1 | -3.17% | 21.1% | -5.67% | -1.55% | 6.07% | -0.36% | 3.98% | 9.85% | 10.3% | 23.5% | -6.54%
5 | CCN(Cc1nc2c(cnn2C)c(=O)[nH]1)c1cccc(Cl)c1 | -2.52% | 10.4% | 4.11% | -5.62% | 1.27% | 0.632% | 14.3% | 16.2% | 1.91% | 14.1% | -9.43%
6 | CCN(CC)C(=O)CN(C)C1CCc2ccccc21 (stereo not given) | -0.321% | 18.4% | -0.859% | -2.93% | 3.57% | 3.83% | 18.7% | 11.3% | 8.33% | 21.9% | -9.79%
7 | O=C(C1CCOCC1)N1CCc2ncnc(-c3ccc(F)cc3)c2CC1 | -1.29% | 2.67% | 4.73% | 2.72% | -1.35% | -2.33% | 8.89% | -4.53% | 0% | -2.5% | -3.02%
8 | O=C(c1cscn1)N1CC[C@]2(C[C@@H](OCCN3CCCC3)CO2)C1 | -1.81% | 13.3% | 1.02% | -2.21% | -2.95% | -0.699% | 11.4% | 7.58% | 5.32% | 14.1% | -0.0589%
9 | CCOCC1CN(Cc2ccoc2)Cc2ncn(CC3CC3)c21 (stereo not given) | -8.23% | -2.7% | 0.834% | 4.02% | -2.34% | -0.833% | 10.1% | 3.58% | 4.95% | -1.22% | -0.436%
10 | Cc1ncc2c(n1)CN(CC(=O)Nc1nncs1)CC2 | -1.88% | 2.63% | -37.1% | 5.79% | 3.27% | 1.08% | 6.01% | -6.49% | 5.42% | 11.1% | -4.76%
